The results in this text go back to PubChem BioAssay (EPA / NIEHS).

Inconclusive results are not listed. Activity calls are given as the source filed them. The calls were made as follows, unless noted: active = hit-call score of the fitted dose curve at least 0.9, where 1 is the maximum; inactive = score below 0.9.

Read-out in experiment [1]: Nuclear factor erythroid 2-related factor 2 (Homo sapiens) (UniProt Q16236)
Briefly: LTEA_HepaRG_NFE2L2: Life Technologies and Expression Analysis (LTEA) Assay for Nuclear factor erythroid 2-related factor 2 (NFE2L2) Transcription Factor using HepaRG (AID 2283527).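 Also: TaqMan qRT-PCR transcript level normalised to ACTB GAPDH and POLR2A housekeeping genes.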 Particulars: mRNA level, 48 h; actives raise or lower the signal. Put shortly:
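Differentiated human HepaRG cells in serum-free induction medium were exposed for 48 h to eight concentrations (top 100 uM, half-log dilutions, 0.5% DMSO), in duplicate. NFE2L2 mRNA was quantified by TaqMan qRT-PCR, normalized to ACTB, GAPDH and POLR2A, with bidirectional fitting versus DMSO.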

Read-out in experiment [2]: Signal transducer and activator of transcription 3 (Homo sapiens) (UniProt P40763)
Kind of experiment: LTEA_HepaRG_STAT3: Life Technologies and Expression Analysis (LTEA) Assay for Signal transducer and activator of transcription (STAT3) using HepaRG (AID 2283529). Particulars: mRNA level, 48 h; actives raise or lower the signal. Put shortly: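 Differentiated human HepaRG cells in serum-free induction medium were exposed in duplicate for 48 h to eight half-log concentrations up to 100 uM in 0.5% DMSO. STAT3 mRNA was quantified by TaqMan qRT-PCR, normalized to ACTB, GAPDH and POLR2A, and fitted bidirectionally against DMSO.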

Read-out in experiment [3]: solute carrier (SLCO1B1), SLCO1B1 (gene 10599)
Briefly: LTEA_HepaRG_SLCO1B1: Life Technologies and Expression Analysis (LTEA) Assay for solute carrier (SLCO1B1) using HepaRG (AID 2283530). Particulars: mRNA level, 48 h; actives raise or lower the signal. The method in brief: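 Gain or loss of SLCO1B1 mRNA is fitted against the 0.5% DMSO vehicle in human HepaRG liver cells treated 48 h at up to 100 uM in half-log steps. Expression comes from qRT-PCR normalized to endogenous controls.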

Read-out in experiment [4]: sulfotransferase 2A1 (SULT2A1), SULT2A1 (gene 6822)
Kind of experiment: LTEA_HepaRG_SULT2A1: Life Technologies and Expression Analysis (LTEA) Assay for sulfotransferase 2A1 (SULT2A1) using HepaRG (AID 2283531). Particulars: mRNA level, 48 h; actives raise or lower the signal. Put shortly:
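Cells were plated and cultured 48 h, switched to serum-free induction medium, then dosed in duplicate for 48 h (8 concentrations, max 100 uM). RNA was isolated and SULT2A1 expression measured by qRT-PCR; gain or loss of signal fitted relative to DMSO.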

Read-out in experiment [5]: Transforming Growth Factor (TGFA), TGFA (gene 7039)
Briefly: LTEA_HepaRG_TGFA: Life Technologies and Expression Analysis (LTEA) Assay for Transforming Growth Factor (TGFA) using HepaRG (AID 2283532). Particulars: mRNA level, 48 h; actives raise or lower the signal. The method in brief: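 Differentiated human HepaRG cells, plated 48 h then switched to serum-free induction medium, were exposed in duplicate for 48 h to 8-point half-log series from 100 uM in 0.5% DMSO. TGFA mRNA measured by qRT-PCR, normalized to ACTB/GAPDH/POLR2A, bidirectional fit versus DMSO.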

Read-out in experiment [6]: Transforming Growth Factor (TGFB1), TGFB1 (gene 7040)
Kind of experiment: LTEA_HepaRG_TGFB1: Life Technologies and Expression Analysis (LTEA) Assay for Transforming Growth Factor (TGFB1) Transporter using HepaRG (AID 2283533). Particulars: mRNA level, 48 h; actives raise or lower the signal. The method in brief: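 Expression change of TGFB1 in human HepaRG cells is measured after a 48 h chemical exposure, up to 100 uM in 0.5% DMSO vehicle. Curves are fitted in both directions relative to the DMSO baseline.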

Read-out in experiment [7]: TIMP1, TIMP1 (gene 7076)
Briefly: LTEA_HepaRG_TIMP1: Life Technologies and Expression Analysis (LTEA) Assay for TIMP1 using HepaRG (AID 2283534). Particulars: mRNA level, 48 h; actives raise or lower the signal. Put shortly:
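We dosed human liver HepaRG cultures for 48 hours with up to 100 uM test chemical and measured TIMP1 expression by qRT-PCR. Activity in either direction is fitted relative to the 0.5% DMSO vehicle.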

Read-out in experiment [8]: Tumor necrosis factor receptor 1 (TNFRSF1A), TNFRSF1A (gene 7132)
Briefly: LTEA_HepaRG_TNFRSF1A: Life Technologies and Expression Analysis (LTEA) Assay for Tumor necrosis factor receptor 1 (TNFRSF1A) using HepaRG (AID 2283535). As to conditions: mRNA level, 48 h; actives raise or lower the signal. Put shortly: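 Expression of TNFRSF1A in human HepaRG liver cells was measured by qRT-PCR 48 h after chemical dosing (maximum 100 uM). Bidirectional curve fitting used 0.5% DMSO as baseline.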

Read-out in experiment [9]: Cellular tumor antigen p53 (Homo sapiens) (UniProt P04637)
Kind of experiment: LTEA_HepaRG_TP53: Life Technologies and Expression Analysis (LTEA) Assay for Tumor Protein P53 (TP53) using HepaRG (AID 2283537). As to conditions: mRNA level, 48 h; actives raise or lower the signal. Put shortly: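 Differentiated HepaRG cells in serum-free induction medium exposed 48 h in duplicate to 8 half-log concentrations, top 100 uM, 0.5% DMSO. TP53 mRNA by TaqMan qRT-PCR (Fluidigm), normalized to ACTB, GAPDH, POLR2A; fitted bidirectionally versus DMSO.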

Read-out in experiment [10]: UDP glucuronosyltransferase (UGT1A1), UGT1A1 (gene 54658)
Briefly: LTEA_HepaRG_UGT1A1: Life Technologies and Expression Analysis (LTEA) Assay for UDP glucuronosyltransferase (UGT1A1) using HepaRG (AID 2283538). Particulars: mRNA level, 48 h; actives raise or lower the signal. The method in brief: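 HepaRG cells, 0.5% DMSO vehicle, 48 h exposure in serum-free induction medium to 8-point half-log series topping at 100 uM, in duplicate. UGT1A1 mRNA by Fluidigm qRT-PCR, normalized to ACTB/GAPDH/POLR2A; bidirectional fit versus DMSO.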

Read-out in experiment [11]: UDP glucuronosyltransferase (UGT1A6), UGT1A6 (gene 54578)
Kind of experiment: LTEA_HepaRG_UGT1A6: Life Technologies and Expression Analysis (LTEA) Assay for UDP glucuronosyltransferase (UGT1A6) using HepaRG (AID 2283539). As to conditions: mRNA level, 48 h; actives raise or lower the signal. Put shortly: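 Endpoint is UGT1A6 transcript induction or loss in a human liver cell line, quantified by TaqMan qRT-PCR 48 h after dosing. Concentrations ran from 100 uM downward in half-log steps in 0.5% DMSO; activity was fitted in both directions versus vehicle.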

Read-out in experiment [12]: X-box binding protein 1 (XBP1), XBP1 (gene 7494)
Kind of experiment: LTEA_HepaRG_XBP1: Life Technologies and Expression Analysis (LTEA) Assay for X-box binding protein 1 (XBP1) using HepaRG (AID 2283540). As to conditions: mRNA level, 48 h; actives raise or lower the signal. Put shortly:
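Human HepaRG monolayers receive test chemical for 48 h across an eight-point half-log series starting at 100 uM. XBP1 mRNA gain or loss is scored against DMSO by qRT-PCR.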

Experiment [13] can be described thus: LTEA_HepaRG_LDH_cytotoxicity: Cytotoxicity Assessment in the Life Technologies and Expression Analysis (LTEA) Assay (AID 2283563; active = hit-call score of the fitted dose curve at least 0.9, where 1 is the maximum). The method in brief: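 Human HepaRG hepatic cells are treated with test chemicals for 48 h at up to 100 uM in 0.5% DMSO. Cytotoxicity is scored from medium LDH against the vehicle control.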
Experiment [14] is described as follows: ATG_XTT_Cytotoxicity: Cytotoxicity Assessment in the Attagene TRANS-FACTORIAL HepG2 Assay (AID 2283584; active = hit-call score of the fitted dose curve at least 0.9, where 1 is the maximum). The method in brief:
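Transfect HepG2 with GAL4-UAS reporter units, dose compound, incubate 24 h, then measure viable cell number by XTT. Fit concentration response against DMSO baseline.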

Experiment [15] addresses Cellular tumor antigen p53 (Homo sapiens) (UniProt P04637). Briefly: TOX21_p53_BLA_p2_ratio: Tox21 HCT-116 p53 Agonism Beta-lactamase Assay, Ratio, Phase 2 (AID 2283592; active = hit-call score of the fitted dose curve at least 0.9, where 1 is the maximum). The method in brief:
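An inducible beta-lactamase reporter in HCT116 cells signals p53 pathway activation. After 16 h chemical exposure at 37C, cells load CCF4-AM substrate for 2 h at room temperature; activity is the cleaved/uncleaved emission ratio relative to DMSO.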

Experiment [16] in a line: TOX21_p53_BLA_p3_viability: Viability Assessment in the Tox21 HCT-116 p53 Agonism Beta-lactamase Assay, Phase 3 (AID 2283593; active = hit-call score of the fitted dose curve at least 0.9, where 1 is the maximum;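 also: cells exposed to compound for 16 h before reading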). Put shortly:
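HCT-116 cells (4000/well) rested 5 h at 37C, then got DMSO compounds by pin tool (217-fold dilution) for 16 h at 37C, 5% CO2. After the bla read, CellTiter-Glo was added and luminescence read at 30 min, room temperature.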

Experiment [17] concerns the target Cellular tumor antigen p53 (Homo sapiens) (UniProt P04637). Kind of experiment: TOX21_p53_BLA_p3_ratio: Tox21 HCT-116 p53 Agonism Beta-lactamase Assay, Ratio, Phase 3 (AID 2283596; active = hit-call score of the fitted dose curve at least 0.9, where 1 is the maximum). The method in brief:
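HCT116 p53-bla cells (4000/well) given compound in DMSO (217-fold dilution) after 5 h, incubated 16 h at 37C. CCF4-AM substrate 2 h at room temperature; 460/530 nm emission ratio, gain fitted against DMSO.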

Experiment [18] in a line: TOX21_p53_BLA_p2_viability: Viability Assessment in the Tox21 HCT-116 p53 Agonism Beta-lactamase Assay, Phase 2 (AID 2283591; active = hit-call score of the fitted dose curve at least 0.9, where 1 is the maximum;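 also: compound exposure lasted 16 h at 37 °C; actives lower the ATP signal meaning cytotoxicity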). The method in brief: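 HCT-116 p53-bla cells (4000/well) rested 5 h at 37C, then received compounds in DMSO (217-fold dilution) for 16 h at 37C, 5% CO2. After the CCF4 read, CellTiter-Glo was added; ATP luminescence was read after 30 min at room temperature.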

Read-out in experiment [19]: Thyroid Hormone Responsive (THRSP), THRSP (gene 7069)
Kind of experiment: LTEA_HepaRG_THRSP: Life Technologies and Expression Analysis (LTEA) Assay for Thyroid Hormone Responsive (THRSP) using HepaRG (AID 2283536). As to conditions: mRNA level, 48 h; actives raise or lower the signal. The method in brief: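 Differentiated human HepaRG cells were exposed in duplicate for 48 h in serum-free induction medium to eight concentrations (top 100 uM, half-log steps, 0.5% DMSO). Expression was quantified by TaqMan qRT-PCR, normalized to ACTB, GAPDH and POLR2A, with bidirectional fitting against DMSO.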

Chain of Cellular tumor antigen p53 (Homo sapiens) (P04637 whole entry, looked up): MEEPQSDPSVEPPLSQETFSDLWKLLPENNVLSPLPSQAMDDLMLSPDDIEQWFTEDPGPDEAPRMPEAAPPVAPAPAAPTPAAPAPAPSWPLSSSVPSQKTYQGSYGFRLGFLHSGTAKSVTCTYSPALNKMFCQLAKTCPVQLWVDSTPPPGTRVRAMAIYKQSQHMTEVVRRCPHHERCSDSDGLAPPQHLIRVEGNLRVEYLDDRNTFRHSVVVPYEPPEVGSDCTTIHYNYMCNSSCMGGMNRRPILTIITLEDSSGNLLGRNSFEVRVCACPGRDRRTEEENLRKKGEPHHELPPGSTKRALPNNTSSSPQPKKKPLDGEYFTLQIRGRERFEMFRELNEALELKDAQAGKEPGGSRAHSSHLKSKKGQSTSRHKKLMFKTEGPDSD
Chain of Signal transducer and activator of transcription 3 (Homo sapiens) (P40763 whole entry, looked up): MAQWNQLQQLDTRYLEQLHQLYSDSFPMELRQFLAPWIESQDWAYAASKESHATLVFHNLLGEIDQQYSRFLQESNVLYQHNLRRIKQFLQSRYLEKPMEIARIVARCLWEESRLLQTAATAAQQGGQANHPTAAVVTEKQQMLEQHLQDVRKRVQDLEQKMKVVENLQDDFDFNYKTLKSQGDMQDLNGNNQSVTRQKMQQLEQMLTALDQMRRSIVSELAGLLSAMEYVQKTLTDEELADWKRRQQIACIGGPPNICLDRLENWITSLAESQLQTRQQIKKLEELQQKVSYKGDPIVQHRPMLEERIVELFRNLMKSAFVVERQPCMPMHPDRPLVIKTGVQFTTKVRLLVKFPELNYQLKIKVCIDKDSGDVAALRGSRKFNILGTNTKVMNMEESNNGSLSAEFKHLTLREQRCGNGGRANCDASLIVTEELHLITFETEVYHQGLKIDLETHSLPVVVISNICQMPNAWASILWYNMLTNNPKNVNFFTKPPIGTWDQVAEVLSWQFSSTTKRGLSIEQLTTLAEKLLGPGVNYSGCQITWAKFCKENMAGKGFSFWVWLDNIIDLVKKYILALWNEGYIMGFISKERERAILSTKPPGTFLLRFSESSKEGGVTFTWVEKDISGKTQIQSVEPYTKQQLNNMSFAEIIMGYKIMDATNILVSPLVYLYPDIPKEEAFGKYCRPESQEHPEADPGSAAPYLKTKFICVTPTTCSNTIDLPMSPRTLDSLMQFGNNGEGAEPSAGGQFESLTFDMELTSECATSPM
Chain of Nuclear factor erythroid 2-related factor 2 (Homo sapiens) (Q16236 whole entry, looked up): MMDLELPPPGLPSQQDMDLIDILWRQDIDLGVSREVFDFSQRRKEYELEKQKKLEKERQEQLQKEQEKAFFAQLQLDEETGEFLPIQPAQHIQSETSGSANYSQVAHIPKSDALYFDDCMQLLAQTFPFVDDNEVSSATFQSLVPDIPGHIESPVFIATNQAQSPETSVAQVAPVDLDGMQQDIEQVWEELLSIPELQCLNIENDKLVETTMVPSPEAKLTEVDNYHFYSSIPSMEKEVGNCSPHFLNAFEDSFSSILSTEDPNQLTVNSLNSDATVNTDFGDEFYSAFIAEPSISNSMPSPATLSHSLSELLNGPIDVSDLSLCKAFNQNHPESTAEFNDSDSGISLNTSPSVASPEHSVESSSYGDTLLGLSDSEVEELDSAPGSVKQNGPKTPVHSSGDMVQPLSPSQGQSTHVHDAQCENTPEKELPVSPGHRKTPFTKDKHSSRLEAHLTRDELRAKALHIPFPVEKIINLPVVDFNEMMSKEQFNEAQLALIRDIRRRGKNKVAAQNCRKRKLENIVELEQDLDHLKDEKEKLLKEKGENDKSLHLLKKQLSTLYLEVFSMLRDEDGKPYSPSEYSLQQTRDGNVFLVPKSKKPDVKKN

Turning to `CCCCC(CC)CO` (configuration not stated), the compound was called inactive in experiment [1], in experiment [2], in experiment [3], in experiment [4], in experiment [5] and in [6]. Moreover, the result in [7], in experiment [8], in [9], in experiment [10], in [11] and in [12] was inactive. Also, the compound was classed as inactive in [13], in experiment [14], in [15], in experiment [16] and in experiment [17].
As to `CC1(C)C(=O)NC(=O)N1CO`, the result in experiment [1], in experiment [2], in experiment [3], in experiment [4], in [5] and in experiment [6] was inactive. For the same compound, the result in experiment [7], in [8], in experiment [9], in [10], in [11] and in experiment [12] was inactive. Also, the compound was called inactive in experiment [13], in experiment [14], in experiment [18] and in [17].
`COC(=O)CCC(=O)OC`: the compound was classed as inactive in experiment [1], in experiment [2], in experiment [3], in experiment [4], in experiment [5] and in experiment [6]. For the same compound, the call in [7], in experiment [8], in experiment [9], in experiment [10], in experiment [11] and in [12] was inactive. The outcome in [13], in experiment [15], in experiment [16] and in [17] was inactive.
A word on the AC50: it is the midpoint of the concentration-response curve, whichever way the signal moves. For the compound `CC(=O)[C@@]1(O)CC[C@H]2[C@@H]3CCC4=CC(=O)CC[C@]4(C)[C@H]3CC[C@@]21C`, the compound was classed as inactive in experiment [1], in experiment [2], in experiment [3], in experiment [5], in experiment [6] and in experiment [7]. In addition, the compound was classed as inactive in experiment [8], in experiment [10], in [11], in [12], in experiment [13] and in experiment [14]. Also, in experiment [19], the concentration at half-maximal activity (AC50) is 50 µM (active).
